The values that follow come from PMC11006913.

Substitutions are numbered along the chain they refer to.

Common to all, as to assay: PBM; 200 nM protein, PBS
Holding throughout (settings): dsDNA, one strand shown

In assay [1] the target is CRX (Homo sapiens, UniProt O43186 26-111).
Assay [2] concerns the target T1, SIX6 (Homo sapiens, UniProt O95475 114-200, L167I).
T1 sequence: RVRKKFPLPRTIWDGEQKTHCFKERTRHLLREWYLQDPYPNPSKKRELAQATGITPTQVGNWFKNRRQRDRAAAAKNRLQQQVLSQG

The target in assay [3] is T2, SIX6 (Homo sapiens, UniProt O95475 114-200, L143V).
T2 sequence: T1 sequence with L30V, I54L

Assay [4] deals with T3, SIX6 (Homo sapiens, UniProt O95475 114-200, H141N).
T3 sequence: T1 sequence with H28N, I54L

For assay [5], the target named is T4, SIX6 (Homo sapiens, UniProt O95475 114-200, T165P).
T4 sequence: T1 sequence with T52P, I54L

The target of assay [6] is T5, SIX6 (Homo sapiens, UniProt O95475 114-200, L167M).
T5 sequence: T1 sequence with I54M

The target in assay [7] is T6, SIX6 (Homo sapiens, UniProt O95475 114-200, L143M).
T6 sequence: T1 sequence with L30M, I54L

The target of assay [8] is T7, SIX6 (Homo sapiens, UniProt O95475 114-200, L143I).
T7 sequence: T1 sequence with L30I, I54L

In assay [9] the target is T8, SIX6 (Homo sapiens, UniProt O95475 114-200, T165G).
T8 sequence: T1 sequence with T52G, I54L

The target of assay [10] is T9, SIX6 (Homo sapiens, UniProt O95475 114-200, T139Q).
T9 sequence: T1 sequence with T26Q, I54L

The target in assay [11] is CRX (Homo sapiens, UniProt O43186 26-111, E42D).
In assay [12] the target is T10, SIX6 (Homo sapiens, UniProt O95475 114-200, T165A).
T10 sequence: T1 sequence with T52A, I54L

Assay [13] deals with T11, SIX6 (Homo sapiens, UniProt O95475 114-200, L167V).
T11 sequence: T1 sequence with I54V

Assay [14] has as its target T12, SIX6 (Homo sapiens, UniProt O95475 114-200).
T12 sequence: T1 sequence with I54L

Assay [15] deals with T13, SIX6 (Homo sapiens, UniProt O95475 114-200, T165I).
T13 sequence: T1 sequence with T52I, I54L

Assay [16] concerns the target CRX (Homo sapiens, UniProt O43186 26-111, R41L).
Assay [17] has as its target HOXC9 (Homo sapiens, UniProt P31274 178-260, K195R).
For assay [18], the target named is HOXC9 (Homo sapiens, UniProt P31274 178-260).
Assay [19] has as its target ALX1 (Homo sapiens, UniProt Q15699 118-204, L144V).
In assay [20] the target is HOXC9 (Homo sapiens, UniProt P31274 178-260, R193K).
Assay [21] concerns the target ALX1 (Homo sapiens, UniProt Q15699 118-204, L144R).
The target of assay [22] is HOXC9 (Homo sapiens, UniProt P31274 178-260, R222W).
In assay [23] the target is ALX1 (Homo sapiens, UniProt Q15699 118-204).
For assay [24], the target named is HOXB9 (Homo sapiens, UniProt P17482 171-250, T197M).
In assay [25] the target is HOXA4 (Homo sapiens, UniProt Q00056 201-287, W262R).
Assay [26] has as its target HOXA4 (Homo sapiens, UniProt Q00056 201-287, R217L).
Assay [27] has as its target HOXB9 (Homo sapiens, UniProt P17482 171-250).
The target of assay [28] is HOXA4 (Homo sapiens, UniProt Q00056 201-287).
Assay [29] concerns the target HOXB9 (Homo sapiens, UniProt P17482 171-250, R186Q).
Assay [30] deals with HOXA4 (Homo sapiens, UniProt Q00056 201-287, W262F).
For assay [31], the target named is T14, VENTX (Homo sapiens, UniProt O95231 78-163, R121Q).
T14 sequence: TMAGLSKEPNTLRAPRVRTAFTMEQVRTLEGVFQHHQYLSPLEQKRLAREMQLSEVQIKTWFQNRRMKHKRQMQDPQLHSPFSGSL

Assay [32] addresses T15, VENTX (Homo sapiens, UniProt O95231 78-163, Y115F).
T15 sequence: T14 sequence with Y38F, Q44R

The target in another assay is PITX2 (Homo sapiens, UniProt Q99697 72-157).

CRX (Homo sapiens, UniProt O43186 26-111, E42D), sequence (O43186 26-111 E42D): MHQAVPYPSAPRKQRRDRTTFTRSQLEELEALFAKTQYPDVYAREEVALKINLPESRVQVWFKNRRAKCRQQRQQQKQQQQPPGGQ
CRX (Homo sapiens, UniProt O43186 26-111, R41L), sequence (O43186 26-111 R41L): as the sequence (O43186 26-111 E42D) above, with R16L, D17E counted along it
CRX (Homo sapiens, UniProt O43186 26-111), sequence (O43186 26-111): as the sequence (O43186 26-111 E42D) above, with D17E counted along it
HOXA4 (Homo sapiens, UniProt Q00056 201-287, R217L), sequence (Q00056 201-287 R217L): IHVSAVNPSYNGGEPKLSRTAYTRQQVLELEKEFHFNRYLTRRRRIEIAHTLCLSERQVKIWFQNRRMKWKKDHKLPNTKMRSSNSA
HOXB9 (Homo sapiens, UniProt P17482 171-250, T197M), sequence (P17482 171-250 T197M): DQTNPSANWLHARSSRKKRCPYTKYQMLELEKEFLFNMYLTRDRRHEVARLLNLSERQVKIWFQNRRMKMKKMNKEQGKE
HOXB9 (Homo sapiens, UniProt P17482 171-250), sequence (P17482 171-250): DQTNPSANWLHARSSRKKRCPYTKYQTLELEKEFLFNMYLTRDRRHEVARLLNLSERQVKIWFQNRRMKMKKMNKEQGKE
ALX1 (Homo sapiens, UniProt Q15699 118-204, L144R), sequence (Q15699 118-204 L144R): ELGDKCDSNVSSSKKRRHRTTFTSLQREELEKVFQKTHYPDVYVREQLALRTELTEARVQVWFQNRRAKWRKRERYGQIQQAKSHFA
HOXC9 (Homo sapiens, UniProt P31274 178-260, R193K), sequence (P31274 178-260 R193K): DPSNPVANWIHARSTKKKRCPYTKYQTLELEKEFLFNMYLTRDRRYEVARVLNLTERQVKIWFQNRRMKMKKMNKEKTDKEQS
ALX1 (Homo sapiens, UniProt Q15699 118-204), sequence (Q15699 118-204): as the sequence (Q15699 118-204 L144R) above, with R27L counted along it
HOXA4 (Homo sapiens, UniProt Q00056 201-287, W262F), sequence (Q00056 201-287 W262F): as the sequence (Q00056 201-287 R217L) above, with L17R, W62F counted along it
HOXA4 (Homo sapiens, UniProt Q00056 201-287, W262R), sequence (Q00056 201-287 W262R): as the sequence (Q00056 201-287 R217L) above, with L17R, W62R counted along it
HOXC9 (Homo sapiens, UniProt P31274 178-260, K195R), sequence (P31274 178-260 K195R): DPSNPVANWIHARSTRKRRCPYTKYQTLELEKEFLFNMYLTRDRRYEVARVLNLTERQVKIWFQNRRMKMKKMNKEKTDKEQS
ALX1 (Homo sapiens, UniProt Q15699 118-204, L144V), sequence (Q15699 118-204 L144V): as the sequence (Q15699 118-204 L144R) above, with R27V counted along it
HOXC9 (Homo sapiens, UniProt P31274 178-260), sequence (P31274 178-260): as the sequence (P31274 178-260 R193K) above, with K16R counted along it
HOXC9 (Homo sapiens, UniProt P31274 178-260, R222W), sequence (P31274 178-260 R222W): as the sequence (P31274 178-260 R193K) above, with K16R, R45W counted along it
HOXA4 (Homo sapiens, UniProt Q00056 201-287), sequence (Q00056 201-287): as the sequence (Q00056 201-287 R217L) above, with L17R counted along it
HOXB9 (Homo sapiens, UniProt P17482 171-250, R186Q), sequence (P17482 171-250 R186Q): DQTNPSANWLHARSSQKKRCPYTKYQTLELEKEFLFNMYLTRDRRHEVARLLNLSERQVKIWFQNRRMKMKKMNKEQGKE

As for AGGTGCCC, the binding signal in the assay with CRX [1] was 8.39 upbm affinity estimate (log intensity, higher = more binding, comparable within an allelic series); in the assay with SIX6 [2], 8.91 upbm affinity estimate (log intensity, higher = more binding, comparable within an allelic series); in the assay with SIX6 [3], 8.83 upbm affinity estimate (log intensity, higher = more binding, comparable within an allelic series); with SIX6 [4], 8.91 upbm affinity estimate (log intensity, higher = more binding, comparable within an allelic series); with SIX6 [5], 8.95 upbm affinity estimate (log intensity, higher = more binding, comparable within an allelic series); with SIX6 [6], 8.85 upbm affinity estimate (log intensity, higher = more binding, comparable within an allelic series). In addition, the binding signal was 8.84 upbm affinity estimate (log intensity, higher = more binding, comparable within an allelic series) with SIX6 [7]; 8.86 upbm affinity estimate (log intensity, higher = more binding, comparable within an allelic series) with SIX6 [8]; 8.89 upbm affinity estimate (log intensity, higher = more binding, comparable within an allelic series) with SIX6 [9]; 8.92 upbm affinity estimate (log intensity, higher = more binding, comparable within an allelic series) with SIX6 [10]; 8.38 upbm affinity estimate (log intensity, higher = more binding, comparable within an allelic series) with CRX [11]; 8.85 upbm affinity estimate (log intensity, higher = more binding, comparable within an allelic series) with SIX6 [12]. The binding signal with SIX6 [13] was 8.9 upbm affinity estimate (log intensity, higher = more binding, comparable within an allelic series); in the assay with SIX6 [14] it was 8.78 upbm affinity estimate (log intensity, higher = more binding, comparable within an allelic series); with SIX6 [15], 8.87 upbm affinity estimate (log intensity, higher = more binding, comparable within an allelic series); with CRX [16], 8.35 upbm affinity estimate (log intensity, higher = more binding, comparable within an allelic series).

On to GACGCGTC, for which the binding signal is 8.63 upbm affinity estimate (log intensity, higher = more binding, comparable within an allelic series) with CRX [1]; 9.76 upbm affinity estimate (log intensity, higher = more binding, comparable within an allelic series) in the assay with HOXC9 [17]; 8.54 upbm affinity estimate (log intensity, higher = more binding, comparable within an allelic series) with CRX [11]; 9.79 upbm affinity estimate (log intensity, higher = more binding, comparable within an allelic series) in the assay with HOXC9 [18]; 6.58 upbm affinity estimate (log intensity, higher = more binding, comparable within an allelic series) with ALX1 [19]; 9.46 upbm affinity estimate (log intensity, higher = more binding, comparable within an allelic series) in the assay with HOXC9 [20]. Also, the binding signal in the assay with ALX1 [21] is 6.43 upbm affinity estimate (log intensity, higher = more binding, comparable within an allelic series); in the assay with HOXC9 [22] it was 9.62 upbm affinity estimate (log intensity, higher = more binding, comparable within an allelic series); with CRX [16], 8.22 upbm affinity estimate (log intensity, higher = more binding, comparable within an allelic series); with ALX1 [23], 6.73 upbm affinity estimate (log intensity, higher = more binding, comparable within an allelic series).

As to CACGCCCC, the binding signal was 8.24 upbm affinity estimate (log intensity, higher = more binding, comparable within an allelic series) with CRX [1]; 8.49 upbm affinity estimate (log intensity, higher = more binding, comparable within an allelic series) with HOXB9 [24]; 9.05 upbm affinity estimate (log intensity, higher = more binding, comparable within an allelic series) with SIX6 [2]; 9.84 upbm affinity estimate (log intensity, higher = more binding, comparable within an allelic series) with HOXA4 [25]; 8.92 upbm affinity estimate (log intensity, higher = more binding, comparable within an allelic series) with SIX6 [3]; 9.05 upbm affinity estimate (log intensity, higher = more binding, comparable within an allelic series) in the assay with SIX6 [4]. Besides, the binding signal is 8.95 upbm affinity estimate (log intensity, higher = more binding, comparable within an allelic series) with SIX6 [5]; 8.99 upbm affinity estimate (log intensity, higher = more binding, comparable within an allelic series) with SIX6 [6]; 9.02 upbm affinity estimate (log intensity, higher = more binding, comparable within an allelic series) with SIX6 [7]; 8.94 upbm affinity estimate (log intensity, higher = more binding, comparable within an allelic series) with SIX6 [8]; 9.18 upbm affinity estimate (log intensity, higher = more binding, comparable within an allelic series) with SIX6 [9]; 9.86 upbm affinity estimate (log intensity, higher = more binding, comparable within an allelic series) in the assay with HOXA4 [26]. For the same sequence, the binding signal is 8.48 upbm affinity estimate (log intensity, higher = more binding, comparable within an allelic series) in the assay with HOXB9 [27]; 9.14 upbm affinity estimate (log intensity, higher = more binding, comparable within an allelic series) with SIX6 [10]; 8.24 upbm affinity estimate (log intensity, higher = more binding, comparable within an allelic series) with CRX [11]; 9.17 upbm affinity estimate (log intensity, higher = more binding, comparable within an allelic series) with SIX6 [12]; 9.74 upbm affinity estimate (log intensity, higher = more binding, comparable within an allelic series) with HOXA4 [28]; 8.99 upbm affinity estimate (log intensity, higher = more binding, comparable within an allelic series) with SIX6 [13]. Also, the binding signal with SIX6 [14] was 9.08 upbm affinity estimate (log intensity, higher = more binding, comparable within an allelic series); with SIX6 [15], 9.05 upbm affinity estimate (log intensity, higher = more binding, comparable within an allelic series); in the assay with HOXB9 [29] it was 8.47 upbm affinity estimate (log intensity, higher = more binding, comparable within an allelic series); with CRX [16], 8.33 upbm affinity estimate (log intensity, higher = more binding, comparable within an allelic series); with HOXA4 [30] it was 9.99 upbm affinity estimate (log intensity, higher = more binding, comparable within an allelic series).

Take AATTCTGA: the binding signal with CRX [1] is 10 upbm affinity estimate (log intensity, higher = more binding, comparable within an allelic series).

On to CCCTGATC, for which the binding signal with CRX [1] was 10.2 upbm affinity estimate (log intensity, higher = more binding, comparable within an allelic series); with SIX6 [2] it was 10.2 upbm affinity estimate (log intensity, higher = more binding, comparable within an allelic series); in the assay with SIX6 [3] it was 9.63 upbm affinity estimate (log intensity, higher = more binding, comparable within an allelic series); in the assay with SIX6 [4], 10.2 upbm affinity estimate (log intensity, higher = more binding, comparable within an allelic series); with SIX6 [5], 9.31 upbm affinity estimate (log intensity, higher = more binding, comparable within an allelic series); with SIX6 [8], 9.69 upbm affinity estimate (log intensity, higher = more binding, comparable within an allelic series). The binding signal with SIX6 [9] is 10.3 upbm affinity estimate (log intensity, higher = more binding, comparable within an allelic series); with SIX6 [10], 10.4 upbm affinity estimate (log intensity, higher = more binding, comparable within an allelic series); in the assay with CRX [11], 10 upbm affinity estimate (log intensity, higher = more binding, comparable within an allelic series); in the assay with SIX6 [14], 10.2 upbm affinity estimate (log intensity, higher = more binding, comparable within an allelic series).

For the sequence CAGATTAG, the binding signal with CRX [1] was 13.1 upbm affinity estimate (log intensity, higher = more binding, comparable within an allelic series); with VENTX [31] it was 10.6 upbm affinity estimate (log intensity, higher = more binding, comparable within an allelic series); in the assay with VENTX [32], 10.7 upbm affinity estimate (log intensity, higher = more binding, comparable within an allelic series); with CRX [11] it was 13.1 upbm affinity estimate (log intensity, higher = more binding, comparable within an allelic series); in the assay with PITX2, 12.3 upbm affinity estimate (log intensity, higher = more binding, comparable within an allelic series); with CRX [16], 12.6 upbm affinity estimate (log intensity, higher = more binding, comparable within an allelic series).

Consider GCAGATTA, for which the binding signal is 13 upbm affinity estimate (log intensity, higher = more binding, comparable within an allelic series) in the assay with CRX [1]; 10.3 upbm affinity estimate (log intensity, higher = more binding, comparable within an allelic series) in the assay with VENTX [31]; 10.4 upbm affinity estimate (log intensity, higher = more binding, comparable within an allelic series) with VENTX [32]; 13 upbm affinity estimate (log intensity, higher = more binding, comparable within an allelic series) with CRX [11]; 12.3 upbm affinity estimate (log intensity, higher = more binding, comparable within an allelic series) with PITX2.
